Our source for the Percent Effect values is ChEMBL document CHEMBL3988442, “University of Dundee, Small-Polar-MMV Screening Library” (2021).

For some of these results: Measured potencies and affinities stand elsewhere.

Design in all cases: scale not given: direction of the effect not stated beside the values
The target of test [1] is Protein translocase subunit SecA (Escherichia coli (strain K12)) (UniProt P10408). The test is described as follows: Assay to Identify E. coli SecA ATPase Inhibitors. Format: functional. The conditions noted are these: 30 µM.
For test [2], the target named is T1, Ubiquitin-activating enzyme e1, putative (Leishmania donovani (strain BPK282A1)) (UniProt E9BSI1).
T1 sequence (whole entry): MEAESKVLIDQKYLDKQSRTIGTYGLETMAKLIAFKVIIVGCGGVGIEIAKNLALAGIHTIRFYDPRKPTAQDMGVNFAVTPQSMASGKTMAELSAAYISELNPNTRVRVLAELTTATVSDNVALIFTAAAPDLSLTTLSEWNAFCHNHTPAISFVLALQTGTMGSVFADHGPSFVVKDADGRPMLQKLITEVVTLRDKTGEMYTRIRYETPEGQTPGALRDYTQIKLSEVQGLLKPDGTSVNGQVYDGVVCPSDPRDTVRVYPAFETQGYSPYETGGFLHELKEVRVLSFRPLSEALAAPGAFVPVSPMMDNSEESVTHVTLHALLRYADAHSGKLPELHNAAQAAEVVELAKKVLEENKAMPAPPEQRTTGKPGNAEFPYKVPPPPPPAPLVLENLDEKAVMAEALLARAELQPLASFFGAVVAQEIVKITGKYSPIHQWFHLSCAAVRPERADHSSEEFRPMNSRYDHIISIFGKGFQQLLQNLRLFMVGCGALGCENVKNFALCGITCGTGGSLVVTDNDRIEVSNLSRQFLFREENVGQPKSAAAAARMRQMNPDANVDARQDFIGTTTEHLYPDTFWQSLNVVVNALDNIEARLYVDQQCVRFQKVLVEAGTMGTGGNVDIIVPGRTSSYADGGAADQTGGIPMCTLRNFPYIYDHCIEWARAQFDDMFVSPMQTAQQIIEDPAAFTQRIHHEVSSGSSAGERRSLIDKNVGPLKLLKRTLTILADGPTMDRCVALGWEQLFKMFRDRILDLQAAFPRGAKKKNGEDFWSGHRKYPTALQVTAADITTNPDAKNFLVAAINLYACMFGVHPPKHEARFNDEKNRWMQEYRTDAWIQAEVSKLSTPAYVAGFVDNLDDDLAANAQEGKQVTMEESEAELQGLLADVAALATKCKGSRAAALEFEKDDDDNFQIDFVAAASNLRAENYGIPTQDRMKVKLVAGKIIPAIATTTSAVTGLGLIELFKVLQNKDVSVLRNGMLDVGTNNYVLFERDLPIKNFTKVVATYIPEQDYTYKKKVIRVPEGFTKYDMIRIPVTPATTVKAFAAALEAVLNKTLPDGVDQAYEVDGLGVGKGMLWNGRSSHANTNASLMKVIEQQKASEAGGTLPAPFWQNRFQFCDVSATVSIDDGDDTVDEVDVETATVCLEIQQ
The test is described as follows: Leishmania donovani Ubiquitin Activating Enzyme (LdE1). It is filed as functional. The conditions noted are these: 30 µM.

Test [3] has as its target AMP-activated protein kinase, AMPK (Homo sapiens) (UniProt P54646+O43741+P54619+Q9UGJ0+Q9Y478+Q13131+Q9UGI9). The test is described as follows: AMP-dependent Kinase enzyme assay. An in vitro enzyme assay that detects ADP turnover that is directly proportional to AMPK activity. This uses naive AMPK that is activated during the assay with MK-8722. It is filed as functional. The conditions noted are these: 30 µM.

Test [4] addresses Sialic acid-binding Ig-like lectin 9 (Homo sapiens) (UniProt Q9Y336). Nature of the test: Hs-Siglec9 ALPHAscreen SOP 20170721. The conditions noted are these: 10 µM. (Alpha assays give light when donor and acceptor beads are brought close together.)
The test system of the next test is Trypanosoma cruzi. The test is described as follows: Trypanosoma cruzi phosphomannomutase and mannose-1-phosphate guanylyltransferase assay. The conditions noted are these: 10 µM. It is filed as functional.
Test [5] addresses T2, Arginase-2, mitochondrial (Homo sapiens) (UniProt P78540).
T2 sequence (whole entry): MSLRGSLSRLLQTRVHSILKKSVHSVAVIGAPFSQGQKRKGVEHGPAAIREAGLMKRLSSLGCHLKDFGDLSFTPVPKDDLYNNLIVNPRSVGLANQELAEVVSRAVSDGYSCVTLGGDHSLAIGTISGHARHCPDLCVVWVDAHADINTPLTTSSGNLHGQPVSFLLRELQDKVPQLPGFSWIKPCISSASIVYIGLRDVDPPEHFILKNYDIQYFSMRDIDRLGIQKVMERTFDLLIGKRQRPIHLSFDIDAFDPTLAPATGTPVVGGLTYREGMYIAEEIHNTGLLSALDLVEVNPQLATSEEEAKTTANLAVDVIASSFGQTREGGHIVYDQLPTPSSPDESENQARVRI
The test is described as follows: in vitro enzyme assay to detect the production of urea directly proportional to the activity of Arginase II. Further: in the data most compounds retested in dose-response had high values. It is filed as functional. The conditions noted are these: 33.3 µM.

The target of test [6] is T3, Proteasome subunit beta (Trypanosoma cruzi) (UniProt O96673).
T3 sequence (whole entry): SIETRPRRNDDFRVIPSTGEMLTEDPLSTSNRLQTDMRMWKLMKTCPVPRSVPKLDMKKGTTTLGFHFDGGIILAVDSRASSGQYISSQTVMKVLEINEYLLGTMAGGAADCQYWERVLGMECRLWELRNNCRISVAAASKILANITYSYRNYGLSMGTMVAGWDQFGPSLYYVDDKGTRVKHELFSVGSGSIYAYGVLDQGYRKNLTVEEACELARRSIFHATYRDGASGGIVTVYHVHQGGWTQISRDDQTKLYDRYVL
Nature of the test: Trypanosoma cruzi proteasome chymotrypsin-like activity (TcProtChymo) assay. Further: in the data most compounds retested in dose-response had high values. It is filed as functional. The conditions noted are these: 9.37 µM.

Another test is filed under the species Homo sapiens. Nature of the test: To identify inhibition of the IFN signalling (Jak-Stat) pathway via expression of an eGFP reporter gene under the control of an IFN-stimulated response element (ISRE) containing MxA promoter. Format: functional. The conditions noted are these: 30 µM.
In test [7] the target is T4, Tyrosyl-tRNA synthetase, putative (Trypanosoma cruzi (strain CL Brener)) (UniProt Q4DSP6).
T4 sequence (whole entry): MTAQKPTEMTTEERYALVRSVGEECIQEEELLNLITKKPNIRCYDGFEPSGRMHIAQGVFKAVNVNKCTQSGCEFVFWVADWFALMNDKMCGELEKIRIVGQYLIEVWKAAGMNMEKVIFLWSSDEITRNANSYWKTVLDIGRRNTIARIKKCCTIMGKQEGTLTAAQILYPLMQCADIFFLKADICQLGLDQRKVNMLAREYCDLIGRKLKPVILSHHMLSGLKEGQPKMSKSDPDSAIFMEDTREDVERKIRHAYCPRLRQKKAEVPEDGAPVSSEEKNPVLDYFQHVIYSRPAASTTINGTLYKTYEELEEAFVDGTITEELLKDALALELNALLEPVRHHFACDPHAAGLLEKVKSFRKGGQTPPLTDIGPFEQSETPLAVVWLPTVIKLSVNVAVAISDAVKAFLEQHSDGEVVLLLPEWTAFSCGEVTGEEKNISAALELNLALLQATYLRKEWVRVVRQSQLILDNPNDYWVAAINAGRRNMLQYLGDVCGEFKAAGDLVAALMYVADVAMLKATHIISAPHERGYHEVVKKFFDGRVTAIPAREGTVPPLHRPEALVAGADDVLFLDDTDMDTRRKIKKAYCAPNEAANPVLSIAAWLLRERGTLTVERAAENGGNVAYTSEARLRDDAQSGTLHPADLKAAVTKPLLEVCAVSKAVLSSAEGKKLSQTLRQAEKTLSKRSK
The test is described as follows: Trypanosoma cruzi tyrosyl tRNA synthetase (TcYRS) _High Tyrosine SOP. Further: in the data most compounds retested in dose-response had high values. It is filed as functional. The conditions noted are these: 30 µM.

In test [8] the target is T4, Tyrosyl-tRNA synthetase, putative (Trypanosoma cruzi (strain CL Brener)). Nature of the test: Trypanosoma cruzi tyrosyl tRNA synthetase (TcYRS) SOP. The conditions noted are these: 30 µM. Format: functional.
The target of test [9] is Chromo domain-containing protein 1 (Saccharomyces cerevisiae (strain ATCC 204508 / S288c) (Baker's yeast)) (UniProt P32657). Nature of the test: ScCHD-1 Enzyme Inhibition Assay. Further: in the data most compounds retested in dose-response had high values. Format: functional. The conditions noted are these: 30 µM.
Chain of Chromo domain-containing protein 1 (Saccharomyces cerevisiae (strain ATCC 204508 / S288c) (Baker's yeast)) (P32657 whole entry, the tested form may be a part): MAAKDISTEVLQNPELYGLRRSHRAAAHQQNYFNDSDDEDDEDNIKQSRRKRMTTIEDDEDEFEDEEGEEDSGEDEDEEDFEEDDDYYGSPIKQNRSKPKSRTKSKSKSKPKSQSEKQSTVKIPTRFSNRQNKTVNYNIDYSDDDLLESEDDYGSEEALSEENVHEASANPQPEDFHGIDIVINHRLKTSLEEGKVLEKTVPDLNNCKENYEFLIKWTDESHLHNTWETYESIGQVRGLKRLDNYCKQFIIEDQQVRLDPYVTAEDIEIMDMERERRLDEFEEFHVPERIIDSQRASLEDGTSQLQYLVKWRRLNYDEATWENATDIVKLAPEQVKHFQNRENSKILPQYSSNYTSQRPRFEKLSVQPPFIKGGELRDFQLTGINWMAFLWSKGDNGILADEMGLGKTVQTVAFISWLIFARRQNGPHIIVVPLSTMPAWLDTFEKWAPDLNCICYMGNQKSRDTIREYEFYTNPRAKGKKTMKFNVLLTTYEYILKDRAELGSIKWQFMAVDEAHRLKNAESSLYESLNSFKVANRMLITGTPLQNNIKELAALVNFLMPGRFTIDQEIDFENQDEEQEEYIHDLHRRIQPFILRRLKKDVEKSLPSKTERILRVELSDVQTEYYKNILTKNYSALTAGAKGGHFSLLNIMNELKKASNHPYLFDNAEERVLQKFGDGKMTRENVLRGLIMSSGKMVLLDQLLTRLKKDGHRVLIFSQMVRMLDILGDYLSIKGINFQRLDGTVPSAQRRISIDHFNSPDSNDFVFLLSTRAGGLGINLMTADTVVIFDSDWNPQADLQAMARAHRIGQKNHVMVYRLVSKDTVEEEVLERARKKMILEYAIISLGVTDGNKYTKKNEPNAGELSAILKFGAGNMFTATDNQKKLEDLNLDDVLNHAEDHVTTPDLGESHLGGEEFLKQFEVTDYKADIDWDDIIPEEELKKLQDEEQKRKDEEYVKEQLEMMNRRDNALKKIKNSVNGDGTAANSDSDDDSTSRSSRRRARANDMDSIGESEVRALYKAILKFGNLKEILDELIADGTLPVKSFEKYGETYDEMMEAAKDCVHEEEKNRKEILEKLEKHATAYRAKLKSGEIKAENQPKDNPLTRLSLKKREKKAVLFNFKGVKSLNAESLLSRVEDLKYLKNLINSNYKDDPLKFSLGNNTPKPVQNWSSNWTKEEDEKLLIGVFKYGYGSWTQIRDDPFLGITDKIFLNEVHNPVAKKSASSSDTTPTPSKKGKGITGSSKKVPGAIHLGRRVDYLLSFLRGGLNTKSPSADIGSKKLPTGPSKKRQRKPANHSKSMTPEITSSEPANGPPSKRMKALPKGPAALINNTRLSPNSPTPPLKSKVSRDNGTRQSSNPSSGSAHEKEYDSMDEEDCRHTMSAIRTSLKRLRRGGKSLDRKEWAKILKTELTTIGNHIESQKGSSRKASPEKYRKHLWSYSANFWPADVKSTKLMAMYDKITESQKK

Chain of Protein translocase subunit SecA (Escherichia coli (strain K12)) (P10408 whole entry): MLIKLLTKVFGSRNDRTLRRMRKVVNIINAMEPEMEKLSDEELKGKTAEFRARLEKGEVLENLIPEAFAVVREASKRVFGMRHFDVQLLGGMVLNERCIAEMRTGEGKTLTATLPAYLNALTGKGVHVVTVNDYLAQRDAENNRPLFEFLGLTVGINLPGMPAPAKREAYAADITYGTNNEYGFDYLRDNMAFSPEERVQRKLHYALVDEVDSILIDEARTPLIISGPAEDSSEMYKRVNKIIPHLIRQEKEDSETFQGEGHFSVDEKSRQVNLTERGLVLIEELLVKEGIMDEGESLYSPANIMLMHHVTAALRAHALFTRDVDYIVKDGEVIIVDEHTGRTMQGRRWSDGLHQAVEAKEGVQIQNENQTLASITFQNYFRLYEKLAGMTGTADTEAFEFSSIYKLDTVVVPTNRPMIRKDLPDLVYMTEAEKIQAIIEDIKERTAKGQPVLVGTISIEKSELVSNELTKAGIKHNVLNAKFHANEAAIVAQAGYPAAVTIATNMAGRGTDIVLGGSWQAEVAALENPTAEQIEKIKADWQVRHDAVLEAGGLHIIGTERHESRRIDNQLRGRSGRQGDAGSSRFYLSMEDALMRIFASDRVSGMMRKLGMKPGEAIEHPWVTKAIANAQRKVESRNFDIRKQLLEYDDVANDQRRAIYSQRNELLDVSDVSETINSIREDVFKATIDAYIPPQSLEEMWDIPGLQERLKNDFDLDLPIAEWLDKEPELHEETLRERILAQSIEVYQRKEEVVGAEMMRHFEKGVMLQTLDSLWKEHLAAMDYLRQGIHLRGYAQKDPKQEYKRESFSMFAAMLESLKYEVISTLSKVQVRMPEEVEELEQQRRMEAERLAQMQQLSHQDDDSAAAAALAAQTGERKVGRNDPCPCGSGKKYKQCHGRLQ
Chain of Sialic acid-binding Ig-like lectin 9 (Homo sapiens) (Q9Y336 whole entry): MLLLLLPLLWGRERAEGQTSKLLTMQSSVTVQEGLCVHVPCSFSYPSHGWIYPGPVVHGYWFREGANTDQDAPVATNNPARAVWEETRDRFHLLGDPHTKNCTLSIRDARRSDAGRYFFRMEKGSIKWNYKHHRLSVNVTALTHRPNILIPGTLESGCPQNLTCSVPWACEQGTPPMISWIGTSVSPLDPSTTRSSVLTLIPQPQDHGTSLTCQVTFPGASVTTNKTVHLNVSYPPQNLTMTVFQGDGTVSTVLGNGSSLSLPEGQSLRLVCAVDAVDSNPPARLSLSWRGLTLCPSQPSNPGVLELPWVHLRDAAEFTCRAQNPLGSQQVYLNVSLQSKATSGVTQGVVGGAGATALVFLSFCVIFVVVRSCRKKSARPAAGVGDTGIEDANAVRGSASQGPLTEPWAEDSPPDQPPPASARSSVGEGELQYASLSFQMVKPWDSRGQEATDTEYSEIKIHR

In the case of `CCOc1ccc(C(C)NC(=O)N2CCC(C(N)=O)CC2)cc1OC` (stereo unspecified), the Percent Effect in test [1] was -4.66%; in [2], 10.8%; in test [3] it was 4.64%; in test [4] it was 6.99%; in the test on Trypanosoma cruzi, 6.76%; in test [5], 1.43%. For the same compound, the Percent Effect in test [6] is 14.7%; in the test listed under Homo sapiens, 4.99%; in test [7], 5.82%; in test [8] it was 12.2%; in test [9], -0.606%.

With `Cc1noc(C2CCCCN2C(=O)NC2CCCC2)n1` (stereo unspecified), the Percent Effect is 1.58% in test [1]; 7.89% in [2]; 5.88% in test [3]; -7.67% in test [4]; -9.25% with Trypanosoma cruzi; -2.37% in test [5]. In addition, the Percent Effect in test [6] is 21.8%; in the test listed under Homo sapiens, 0.903%; in [7], 2.13%; in [8] it was 2.6%; in test [9], -4.56%.

For `Cc1ccc(CNCCOc2ccc(S(C)(=O)=O)cc2)cc1`, the Percent Effect was -7.67% in [1]; -5.48% in [2]; 4.35% in [3]; -1.11% in test [4]; -2.18% in the test on Trypanosoma cruzi; -0.798% in [5]. Moreover, the Percent Effect is -3.68% in test [6]; 9.56% in the test listed under Homo sapiens; 4.17% in test [7]; -1.24% in [8]; 3.43% in test [9].

For the compound `COc1ccc(CNC(=O)NC2CCC(O)CC2)c(C(F)(F)F)c1` (stereo unspecified), the Percent Effect in test [1] was -1.24%; in [2] it was -9.72%; in test [3], -2.59%; in test [4], -9.45%; in the test with Trypanosoma cruzi it was -4.57%; in test [5], 1.32%. Further, the Percent Effect in test [6] is 14%; in the test listed under Homo sapiens it was -1.15%; in test [7], 3.16%; in test [8], 2.56%; in test [9], -2.64%.

Regarding `COCc1ccc(CN2CCC(O)(Cn3ccc4ncccc43)CC2)o1`, the Percent Effect in [1] is -1.21%; in test [2], 2.67%; in test [3], -2.95%; in [4] it was 1.83%; with Trypanosoma cruzi, 5.51%; in test [5] it was 0.233%. For the same compound, the Percent Effect was 9.07% in test [6]; 7.16% in the test listed under Homo sapiens; 2.13% in test [7]; 3.85% in test [8]; -6.45% in test [9].

Take `COC(=O)c1ccc(N2CCN(CCC(=O)NC(N)=O)C(C)C2)cc1` (stereo unspecified): the Percent Effect was -5.21% in test [1]; 15.8% in [2]; -4.81% in test [3]; 0.77% in [4]; -5.51% with Trypanosoma cruzi; -0.719% in [5]. Also, the Percent Effect in test [6] is -2.45%; in the test filed under Homo sapiens, 5.46%; in test [7], 5.42%; in test [8] it was 13.6%; in test [9] it was 2.67%.

As to `Cc1cc(NC(=O)NCC(C)O)n(C)n1` (stereo unspecified), the Percent Effect in [1] was -5.54%; in test [2] it was 10.5%; in test [3], -8.37%; in test [4], 7.06%; in the test with Trypanosoma cruzi it was 5.64%; in [5] it was 0%. The Percent Effect in test [6] is 12.2%; in the test listed under Homo sapiens, -5.12%; in [7], 2.45%; in test [8], 12.2%; in test [9], -14.2%.

With `Cc1ccc(N2CCN(C(=O)COc3ccccc3)CC2)nn1`, the Percent Effect in [1] was -2.94%; in test [2], 8.22%; in test [3], 6.52%; in test [4], -4.33%; in the test on Trypanosoma cruzi, -3.92%; in test [5], -0.909%. Besides, the Percent Effect in test [6] was 10.8%; in the test listed under Homo sapiens, 13.2%; in test [7], 5.38%; in test [8] it was 17.5%; in [9], -6.41%.

In the case of `CCOc1ncccc1NC(=O)N1CCCCCC1`, the Percent Effect in test [1] was -4.07%; in test [2], 5.41%; in test [3], 0.669%; in [4], 8.62%; in the test on Trypanosoma cruzi, -0.836%; in test [5], -1.29%. Besides, the Percent Effect in [6] was 0.179%; in the test filed under Homo sapiens it was 13.2%; in [7], 2.97%; in [8], 6.1%; in [9] it was 1.09%.

For `Cc1nn(C)c2cnn(CC(=O)NCCc3ccccc3)c12`, the Percent Effect in test [1] is -4.41%; in test [2], 6.67%; in [3], 5.28%; in test [4], 4.15%; in the test on Trypanosoma cruzi, -2.16%; in [5], -12.5%. Besides, the Percent Effect is 13.3% in test [6]; 1.66% in the test listed under Homo sapiens; 5.29% in test [7]; 17.9% in test [8]; -8.21% in test [9].

For `CC1CN(C)c2ccccc2CN1C(=O)CSc1ccncc1` (stereo unspecified), the Percent Effect is -1.53% in [1]; 11% in test [2]; 2.54% in [3]; 1.63% in test [4]; 0.783% in the test with Trypanosoma cruzi; 2.73% in test [5]. Moreover, the Percent Effect is 2.48% in test [6]; 17.3% in the test filed under Homo sapiens; 6.45% in test [7]; 7.5% in [8]; -6.19% in test [9].
